# An excerpt weighted towards active compounds, which were near 6% of everything screened.
# DRD3 agonist = qHTS of D3 Dopamine Receptor Agonist: qHTS; 410,000 compounds, 0.58% hits; D3R DiscoveRx beta-arrestin cells, luminescence, 90 min; max activation, %; in the data active = max activation above about 30%; also: 0% is about no effect
# Target sequence (P35462 whole entry, looked up): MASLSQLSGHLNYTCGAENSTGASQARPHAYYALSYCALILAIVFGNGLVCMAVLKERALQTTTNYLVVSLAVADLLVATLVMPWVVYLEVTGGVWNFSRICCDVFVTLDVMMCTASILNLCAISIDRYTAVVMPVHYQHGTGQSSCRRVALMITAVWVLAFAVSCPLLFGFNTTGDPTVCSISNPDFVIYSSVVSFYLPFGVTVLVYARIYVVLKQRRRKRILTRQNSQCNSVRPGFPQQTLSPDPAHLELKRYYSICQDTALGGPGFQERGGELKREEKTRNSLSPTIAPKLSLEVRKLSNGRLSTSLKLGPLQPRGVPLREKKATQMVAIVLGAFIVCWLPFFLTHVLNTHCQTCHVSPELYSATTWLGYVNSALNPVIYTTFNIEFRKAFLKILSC
#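 Cells at 1500/well, incubated overnight, then treated with pinned compounds (dopamine as control) for 90 min at 37 degrees C. DiscoveRx reagent added for 30 - 60 minutes at room temperature; luminescence read.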
# D3 antag = qHTS of D3 Dopamine Receptor Antagonist: qHTS | D(3) dopamine receptor (Homo sapiens), P35462 | D3R cells, DiscoveRx beta-arrestin luminescence, antagonist mode; stronger effect = lower value | max response, negative = inhibition, % | 360,000 compounds, 2.5% hits; in the data active = max response below about -50%; inconclusive = no clear call, values can overlap the other calls; also: % is scaled to controls: 0 for no effect and ±100 for the full control effect
#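 Cells expressing the human receptor were seeded at 1500 cells/well, incubated overnight at 37 degrees C in 5% CO2, then exposed to library compounds with dopamine controls for 90 minutes at 37 degrees C before luminescent detection.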
# D1 agonist = Allosteric Agonists of the Human D1 Dopamine Receptor: qHTS; HEK293 T-REx D1 cells, calcium flux, agonist mode; D(1A) dopamine receptor (Homo sapiens), P21728; activation, % at 2 µM; 360,000 compounds, 1% hits; in the data active = activation above about 30%; also: 0% is about no effect
#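 Tetracycline-induced HEK293 TREx D1 cells, force-coupled to calcium signalling, were dye-loaded with a no-wash calcium kit. Compound was pin-added after a 10 s baseline. Fluorescence was read kinetically at 1 cycle/s for 180 s, with calcium rises flagged as agonism.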
# Chronic BCR inh = qHTS Assay to Find Inhibitors of Chronic Active B-Cell Receptor Signaling | ABC-DLBCL IkBa-CBG/CBR reporter, luminescence ratio, 4 h | Potency, µM (top dose mostly 46.1 µM), without a hit: top-dose activity change, negative = inhibition, usual class: inhibitors | 340,000 compounds, 0.05% hits; active = well fitted inhibition curve with a large enough effect in the signal ratio, with a control signal flat, not every such curve was filed as active; inconclusive = small, poorly fitted or top-dose-only effect, or effect the other way, or a change in a side signal; the % refers to the signal ratio;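 also: potency is read from the fitted curve at half-maximal effect; plate controls were basal doxycycline-induced cells for no effect and cells given 10 µM MG132 for full effect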
#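 TMD8 ABC-DLBCL cells carrying doxycycline-inducible green luciferase fused to IkappaBalpha plus unfused red luciferase were exposed to compounds (up to 46 uM) for 4 hrs at 37C. Activity came from the overlap-corrected green/red luminescence ratio.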
# D1 PAM = Potentiators of Human D1 Dopamine Receptor: qHTS; 360,000 compounds, 0.036% hits; potentiation, % at 10 µM; HEK293 TREx D1 cells, calcium flux, dopamine EC20 potentiation; D(1A) dopamine receptor (Homo sapiens), P21728; in the data active = potentiation above about 30%; also: 0% is about no effect
# D1 antag = Antagonist of Human D 1 Dopamine Receptor: qHTS; D(1A) dopamine receptor (Homo sapiens), P21728; HEK293 TREx D1 cells, calcium flux, dopamine EC80; stronger effect = lower value; activity change, negative = inhibition, % at 10 µM; 360,000 compounds, 3.2% hits; in the data active = activity change below about -30%; also: % is scaled to controls: 0 for no effect and ±100 for the full control effect
#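 Using tetracycline-induced force-coupled D1 Hek293 cells and a calcium dye, signals were followed for 180 s after compound, then for 180 s after EC80 dopamine, to detect inhibitors.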
# Starred values were filed as active, the others as inactive; ? = inconclusive; . = no result given.
SMILES,DRD3 agonist,D3 antag,D1 agonist,Chronic BCR inh,D1 PAM,D1 antag
Cc1ccc(OCC(=O)Nc2cccc(-c3nc4ccccc4s3)c2)cc1,-12.9,.,5.3,.,0.5,-5.1
Cc1cccc(C)c1-n1c(C)cc(/C=N/NC(N)=S)c1C,-10.1,-83.9*,2.1,?,-4.3,0.9
COc1ccc(OC)c(NC(=O)COC(=O)c2n[nH]c3ccccc23)c1,12.5,19.2,16.7,?,.,-38.8*
O=C1NC[C@@H](CCCCN2C[C@H](Cc3ccc(O)cc3)N(CC3CCCCC3)C(=O)C2=O)N(Cc2ccccc2)C1=O,-14.5,-75.0*,.,.,.,.
CO[C@H]1C[C@@H]2CC[C@@H](C)[C@@](O)(O2)C(=O)C(=O)N2CCCC[C@H]2C(=O)O[C@H]([C@H](C)C[C@@H]2CC[C@@H](O)[C@H](OC)C2)CC(=O)[C@H](C)C=C(C)[C@@H](O)[C@@H](OC)C(=O)[C@H](C)C[C@H](C)/C=C/C=CC=C1C,-10.6,.,.,.,.,.
CC1=C(C(=O)N2CCN(c3ccc(Cl)cc3)CC2)C2(CCC(C)CC2)OC1=O (centres undefined),-6.8,.,2.1,.,6.0,6.2
O=[N+]([O-])c1ccccc1C=NNC(=S)NN=Cc1ccccc1[N+](=O)[O-],-23.1,-58.2*,.,.,.,.
COc1ccc2c(c1)CCC/C2=N/OC(=O)c1ccccc1OC,0.2,-25.3,19.8,-12.4%,-4.0,-32.8*
C=CCC1NCCc2c(Br)cccc21 (centres undefined),2.3,-1.1,4.6,4.3%,-10.1,-23.4
CCN1CCN(C(=O)C2CCN(Cc3nc(-c4cccc(Cl)c4)oc3C)CC2)CC1,-14.4,-74.3*,5.8,?,-3.5,-0.7
COc1cc(CN2CCN(c3ccccc3F)CC2)cc(OC)c1O,43.4*,?,2.4,-3.1%,-12.1,-28.7
CN(C)CCCN(C(=O)CCOc1ccccc1)c1nc2ccc(F)cc2s1,-24.2,-91.5*,0.8,?,-1.9,7.5
CC(C)OCC(O)CN1CCC(Cc2ccccc2)CC1 (centres undefined),-8.2,-5.4,-0.4,0.0%,2.4,-1.6
Cc1cc(NC(=O)CCn2c(=O)c3cccn3c3cccnc32)ccc1Br,1.2,.,0.8,.,1.8,-4.0
CC(C)[C@]1(c2ccccc2)ON(c2ccccc2C(F)(F)F)C1=O,.,.,0.4,-6.8%,8.5,.
CCOC(=O)C1=C(C)NC2=C(C(=O)c3ccccc32)C1c1ccc([N+](=O)[O-])o1 (centres undefined),1.5,-4.2,0.7,12.9%,-9.8,-72.6*
COc1ccc(NC(=O)CCCn2nc(C)c3c(C)n(-c4ccccc4)nc3c2=O)cc1OC,-0.7,-4.5,-0.2,0.1%,-2.4,-52.6*
O/N=C(/CCc1ccccc1)c1ccc2c(c1)OCCO2,5.9,7.4,1.0,?,1.6,-41.4*
C=CCOC(=O)C1=C(C)NC(C)=C(C(=O)OCC=C)C1c1ccco1,0.8,7.3,2.5,-1.9%,-15.3,-30.2*
CN1CCN(C2Cc3cc(F)ccc3Sc3ccc(Cl)cc32)CC1 (centres undefined),-21.8,-119.7*,.,.,.,.
CN(C)CCCN(C(=O)CCc1ccccc1)c1nc2c(F)cccc2s1,-21.0,0.0,35.3*,?,-13.4,3.4
COc1ccc(-c2[nH]nc3nc(N4CCN(C(=O)c5ccoc5)CC4)cc(C(F)(F)F)c23)cc1,13.5,22.4,.,.,.,.
O=C(Cc1ccccc1)Nn1c(O)c(/C=C2\C=Nc3ccccc32)sc1=S,5.2,16.2,99.4*,-7.2%,5.3,17.2
CCS(=O)(=O)c1nc(S(=O)(=O)c2ccc(C)cc2)c(N2CCCCCC2)s1,5.0,21.4,.,.,.,.
COc1ccccc1NCc1cccn1-c1nnc(N2CCOCC2)s1,1.9,.,1.2,.,7.9,2.3
Cc1ccccc1OCCn1cc(C(=S)N2CCCC2)c2ccccc21,-3.1,-18.6,.,.,.,.
O=S(Cc1ccccc1)c1ccccc1 (centres undefined),-0.3,5.7,.,.,.,.

# Screening results as filed in PubChem.
